Some test systems named below: DU-145 prostate; K-562 leukemia; MALME-3M melanoma; MDA-MB-231 breast; RXF 393 renal; SF-268 CNS; SF-295 CNS; SF-539 CNS; UACC-257 melanoma; M14 melanoma; HCT-15 colon; HT29 colon; SNB-75 CNS; SNB-19 CNS; U251 CNS; PC-3 prostate; SK-MEL-5 melanoma; UACC-62 melanoma; LOX IMVI melanoma; SK-MEL-28 melanoma.
Test in all cases: NCI-60 one-dose screen, 48 h (100 = growth as untreated, 0 = no growth, -100 = all killed)
What all share (details): 10 µM unless noted

About 83,000 compounds went through this panel and 20% of them were active in at least one assay; those are over-represented in the sample as a whole.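 Growth was measured after 48 h exposure to one concentration of compound in 96-well plates. Values under 10 count as active.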 A number with no mark means an inactive call. Activity calls are given as the source filed them.

As to `COc1cccc(-c2nc3sccn3c2-c2ccnc(NCCNS(=O)(=O)c3cccc(F)c3)c2)c1`, the growth was 29.7% with DU-145 prostate; 19% with K-562 leukemia; 46.6% in the test on MALME-3M melanoma; 64.6% in the test on MDA-MB-231 breast; 39.9% in the test with RXF 393 renal; 37.8% in the test on SF-268 CNS. Also, the growth is 15.5% in the test on SF-295 CNS; 70.7% with SF-539 CNS; 44.6% with UACC-257 melanoma; 33.3% in the test with M14 melanoma; 25.1% in the test on HCT-15 colon; 27.9% in the test with HT29 colon. Besides, the growth in the test on SNB-75 CNS was 27.4%; in the test on SNB-19 CNS, 59.2%; with U251 CNS, 45.4%; in the test with PC-3 prostate it was 14.1%; in the test with SK-MEL-5 melanoma it was 2.05% (active); in the test on UACC-62 melanoma, -17.9% (active). Further, the growth was 32.7% in the test on LOX IMVI melanoma and 56.1% in the test on SK-MEL-28 melanoma.

For `CC(C)(C)c1ccc(/C=C/C(=O)Nc2ccc(O)cc2)cc1`, the growth is 70.3% in the test with DU-145 prostate; 4.2% (active) in the test with K-562 leukemia; 67% in the test with MALME-3M melanoma; 53% with MDA-MB-231 breast; 90.9% in the test on RXF 393 renal; 59.7% with SF-268 CNS. Also, the growth in the test on SF-295 CNS was 79.5%; with SF-539 CNS, 40.6%; in the test with UACC-257 melanoma, 64.9%; in the test on M14 melanoma, 28.4%; with HCT-15 colon, 43.4%; in the test on HT29 colon it was 18.7%. In addition, the growth was 96.6% with SNB-75 CNS; 83.3% in the test with SNB-19 CNS; 72.8% in the test with U251 CNS; 59% with PC-3 prostate; 51.4% in the test on SK-MEL-5 melanoma; 55.1% in the test with UACC-62 melanoma. Further, the growth in the test on LOX IMVI melanoma was -3.96% (active); in the test with SK-MEL-28 melanoma, 86.5%.

As to `CC(=O)[C@@H]1CC[C@]2(COS(=O)(=O)c3ccc(C)cc3)CC[C@]3(C)[C@H](CC[C@@H]4[C@@]5(C)CCCNC(C)(C)[C@@H]5CC[C@]43C)[C@@H]12`, the growth with DU-145 prostate is 86.6%; with K-562 leukemia, 2.27% (active); in the test on MALME-3M melanoma, 88.1%; with MDA-MB-231 breast, 96.4%; with RXF 393 renal it was 63.9%; in the test with SF-268 CNS it was 73.2%. Also, the growth is 101% in the test with SF-295 CNS; 77.4% in the test with SF-539 CNS; 49.9% in the test on UACC-257 melanoma; 79% in the test with M14 melanoma; 32% in the test with HCT-15 colon; 2.18% (active) in the test with HT29 colon. Further, the growth in the test on SNB-75 CNS was 83.2%; in the test with SNB-19 CNS, 91.7%; with U251 CNS, 61.8%; with PC-3 prostate it was 56.8%; in the test with SK-MEL-5 melanoma, 76.2%; in the test with UACC-62 melanoma it was 58.9%. Also, the growth in the test on SK-MEL-28 melanoma was 85.6%.

Regarding `Cc1cccc(Cc2cnc(NC(=O)/C=C/c3ccco3)s2)c1`, the growth in the test on DU-145 prostate was 15.9%; in the test on K-562 leukemia it was 8.09% (active); in the test with MALME-3M melanoma it was 54.8%; in the test with MDA-MB-231 breast, 56.5%; in the test with RXF 393 renal, -0.566% (active); in the test on SF-268 CNS, 49.4%. Also, the growth with SF-295 CNS is 6.75% (active); with SF-539 CNS it was -19.9% (active); in the test with UACC-257 melanoma it was 41.3%; in the test on M14 melanoma, 10.3%; in the test with HCT-15 colon, 12.8%; with HT29 colon, 6.71% (active). Besides, the growth with SNB-75 CNS was 16.8%; in the test on SNB-19 CNS it was 52.2%; in the test with U251 CNS, 20.6%; in the test on PC-3 prostate, 27.2%; with SK-MEL-5 melanoma, 11.2%; in the test with UACC-62 melanoma, 28.1%. Moreover, the growth is 18.8% in the test on LOX IMVI melanoma and 62.2% in the test with SK-MEL-28 melanoma.

As for `CCCCCCCOc1c(OC)cc(C2CC(=O)Nc3c2c(C)nn3-c2nc3ccccc3[nH]2)cc1OC` (configuration not stated), the growth with DU-145 prostate is 29.6%; in the test with K-562 leukemia, 21%; with MALME-3M melanoma it was -51.5% (active); with MDA-MB-231 breast, -66.3% (active); in the test on RXF 393 renal it was -40.1% (active); with SF-268 CNS it was -9.44% (active). For the same molecule, the growth was -57.4% (active) in the test with SF-295 CNS; -88.5% (active) in the test on SF-539 CNS; 10.1% in the test on UACC-257 melanoma; 4.61% (active) in the test with M14 melanoma; 0.5% (active) in the test with HCT-15 colon; -2.41% (active) with HT29 colon. For the same molecule, the growth is -31.5% (active) with SNB-75 CNS; 16.1% with SNB-19 CNS; -58.2% (active) in the test with U251 CNS; 12% in the test on PC-3 prostate; -83.7% (active) in the test on SK-MEL-5 melanoma; -49.2% (active) in the test with UACC-62 melanoma. The growth in the test with SK-MEL-28 melanoma was -9.72% (active).

Take `C=CCSc1nc2ccccc2cc1/C=N/O`: the growth is 110% with DU-145 prostate; 92.3% in the test with K-562 leukemia; 129% in the test on MALME-3M melanoma; 97.6% with MDA-MB-231 breast; 68.8% in the test with RXF 393 renal; 90.8% in the test on SF-268 CNS. Further, the growth was 94.7% in the test with SF-295 CNS; 104% in the test on SF-539 CNS; 87.6% in the test on UACC-257 melanoma; 91% in the test with M14 melanoma; 95.8% in the test on HCT-15 colon; 92.7% with HT29 colon. Also, the growth is 58% in the test on SNB-75 CNS; 89.3% in the test with SNB-19 CNS; 86.6% in the test on U251 CNS; 83.1% in the test on PC-3 prostate; 96.3% in the test on SK-MEL-5 melanoma; 71.2% with UACC-62 melanoma. For the same molecule, the growth was 85.9% in the test with LOX IMVI melanoma and 88% with SK-MEL-28 melanoma.

`N/C(=N/N=C/c1ccccc1)N/N=C\c1ccccc1`: the growth in the test with DU-145 prostate is 73.6%; in the test with K-562 leukemia, 21.8%; in the test with MALME-3M melanoma it was 67.4%; with MDA-MB-231 breast it was 76.3%; in the test on RXF 393 renal, 24.8%; with SF-268 CNS, 76%. Also, the growth in the test on SF-295 CNS was 66.9%; in the test on SF-539 CNS it was 58%; with UACC-257 melanoma, 68.5%; in the test with M14 melanoma it was 26.8%; in the test with HCT-15 colon, 44.1%; with HT29 colon, 27.7%. Also, the growth in the test with SNB-75 CNS was 67.1%; with SNB-19 CNS, 74.6%; in the test with U251 CNS, 50.2%; in the test on PC-3 prostate, 64.3%; with SK-MEL-5 melanoma, 34.1%; in the test on UACC-62 melanoma, 70.5%. In addition, the growth in the test on SK-MEL-28 melanoma is 71.9%.

Source of the values: PubChem BioAssay (NCI).
